{"source": "PubChem BioAssay (Tox21)", "note": "Records with an inconclusive call do not appear. A call without a number means that no potency is given here. Active and inactive are the calls of the source. Calls come from the whole dose curve; as a rule, active = well fitted cell-killing curve with a large enough effect in the repeat runs; inconclusive = weak or mixed curves, or effect the other way; inactive = flat fitted curve, though single readings scatter."}
{"experiment": "cAMP Responsive Elements (CRE) small molecule antagonists, cell-based qHTS assay: qHTS cell viability counter screen (AID 2060913); note: nearly all actives have a fitted effect of over 40% in size", "conditions": "CRE-bla HEK293T viability, CellTiter-Glo luminescence, 5 h; series mostly up to 92.4 µM", "in_short": "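CRE-bla HEK293T cells were seeded in assay medium with 10% dialyzed FBS, incubated 18 hrs at 37 C, then exposed to compounds plus 0.25 uM final NKH477 for 3 hrs. Viability was read by CellTiter-Glo luminescence after 30 min, in the same wells.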"}
{"smiles": "C[C@@H](O)C(=O)O", "Potency": "inactive"}
{"smiles": "CCCCCCCCCCCCCCCCCC(=O)OCC(CC)CCCC", "note": "(centres undefined)", "Potency": "inactive"}
{"smiles": "O=S(=O)(O)c1cccc(S(=O)(=O)O)c1", "Potency": "inactive"}
{"smiles": "Nc1cc(Cl)cc(S(=O)(=O)O)c1O", "Potency": "inactive"}
{"smiles": "C#Cc1cccc(Nc2ncnc3cc(OCCOC)c(OCCOC)cc23)c1", "Potency": "inactive"}
{"smiles": "O=c1cc(-c2ccccc2)oc2ccccc12", "Potency": "inactive"}
{"smiles": "O=C(NCCN1CCOCC1)c1ccc(Cl)cc1", "Potency": "inactive"}
{"smiles": "CCCCCC(=O)O", "Potency": "inactive"}
{"smiles": "CS(=O)(=O)c1ccc(Cl)cc1", "Potency": "inactive"}
{"smiles": "O=C(c1ccc(O)cc1)c1ccc(O)c(O)c1O", "Potency": "inactive"}
{"smiles": "COC(=O)C1=C(C)NC(C)=C(C(=O)OCC(C)C)C1c1ccccc1[N+](=O)[O-]", "note": "(centres undefined)", "Potency": "inactive"}
{"smiles": "O=S(=O)(O)c1cc(Cl)c(Cl)cc1Cl", "Potency": "inactive"}
{"smiles": "NCCc1ccn[nH]1", "Potency": "inactive"}
{"smiles": "Cc1cccc(Nc2ccccc2)c1", "Potency": "inactive"}
{"smiles": "CCCCCOc1ccccc1/C(=C\\SC)n1ccnc1", "Potency": "inactive"}
{"smiles": "C[N+]1(C)CCC(OC(=O)C(O)(c2ccccc2)C2CCCC2)C1", "note": "(centres undefined)", "Potency": "inactive"}
{"smiles": "C=Cc1ccc(O)c(OC)c1", "Potency": "inactive"}
{"smiles": "CCCCCN(CCCOC)C(=O)C(CCC(=O)O)NC(=O)c1ccc(Cl)c(Cl)c1", "note": "(centres undefined)", "Potency": "inactive"}
{"smiles": "CC/C=C\\C#N", "Potency": "inactive"}
